Source: PubChem
aSyn UTR act – Activators via SNCA 5'UTR binding, MLPCN; alpha-synuclein 5'UTR reporter, activators screen; activity score, % (tested at 7.5 µM), hits read low; 300,000 compounds, 7.1% hits; AID 1814; in the data active means activity score below about -60%
Numbers without * were called inactive. A selection follows.

SMILES | aSyn UTR act
CC(=O)Nc1ccc2nc(-c3ccc(Br)o3)[nH]c2c1 | -127*
Cc1cccc2nc3c(nc12)-c1ccccc1C3=O | -106*
CC(C)(C)c1ccc(C(O)CCCN2CCC(C(O)(c3ccccc3)c3ccccc3)CC2)cc1 (stereo not drawn) | 111
COc1ccc(NC(=S)NNc2ccc(C(=O)O)cc2)cc1 | -107*
O=[N+]([O-])c1ccccc1/C=N/NC1=NCCCCC1 | -173*
N#CCCCC#Cc1ccc2c(c1)COc1c3ccccc3nn1-2 | 77
CCn1c(-c2ccc(F)cc2)cnc1SCC(=O)N1CCc2ccccc21 | -85*
Cc1ccc(CNC(=O)Nc2ccc(C)cc2)cc1 | -75*
Cc1ccc(C2NC(=O)c3c(sc4c3CCN(C)C4)N2)s1 (stereo not drawn) | -72*
Clc1ccc(N/N=C/c2ccncc2)cc1Cl | -221*
CC(NC(=O)NC(=O)c1ccc(Cl)cc1Cl)C1CC1 (stereo not drawn) | -70*
O=C(c1cc(-c2ccc(F)cc2)on1)N1CCCc2ccccc21 | -62*
O=C(CSc1nnc(-c2ccc(F)cc2)o1)N1CCCC1 | -114*
O=C(CCl)N1CCCC1c1ccc2c(c1)OCCO2 (stereo not drawn) | -152*
COc1ccc(-c2csc(Nc3cc(C)ccn3)n2)cc1OC | -236*
Cc1nnc(SCc2nc3ccccc3s2)n1N | -145*
Cc1ccsc1C(=O)NCCc1nnc2ccccn12 | -78*
COc1ccc(Nc2cc(C)c3ccccc3n2)cc1 | -101*
O=C(Nc1ccc(N2CCOCC2)c(Cl)c1)c1ccc(Br)o1 | -253*
O=C(Nc1ccc(Br)cc1)c1ccccc1Br | -200*
COc1ccc(-c2ccc(-c3nnc(-c4ccncc4)o3)cc2)cc1 | -115*
COC(=O)C(Cc1ccc(OC(=O)c2ccc(Cl)cc2)cc1)N1Cc2ccccc2C1=O (stereo not drawn) | -124*
C#CCSc1nnc(-c2ccc(O)cc2)o1 | -138*
COc1ccc(/C=C/C(=O)NC(=S)N2CCOCC2)cc1 | -84*
COCCNC(=O)c1sc2nc(-c3ccccc3)cn2c1C | -77*
SMILES | aSyn UTR act
CC(C)C(=O)Nc1ccc(NC(=O)c2cccc(F)c2)cn1 | -148*
O=C(Nc1nc(-c2cc(Cl)sc2Cl)cs1)c1cccs1 | -158*
CC(=O)c1cnc(Nc2cccc(Cl)c2Cl)s1 | -92*
O=C(CSc1cccc[n+]1[O-])c1cc(Cl)ccc1Cl | -87*
CC1CC(C)CN(CCCNC(=O)c2ccc3nc(N4CCOCC4)sc3c2)C1 (stereo not drawn) | -113*
CSc1nsc(SCC(=O)Nc2ccc(OC(C)=O)cc2)n1 | -124*
O=C1N=C(N2CCOCC2)S/C1=C1\C(=O)N(Cc2ccccc2)c2ccccc21 | -193*
Cc1ccc2c(c1)OC(c1ccc3c(c1)OCCO3)CC2=O (stereo not drawn) | -151*
O=C(Nc1ccc(Cl)cn1)c1cccc(F)c1 | -204*
CCOC(=O)c1c(C)[nH]c(N=Nc2ccc(C)cc2C)c1C | -106*
COC(=O)c1sc(NC(=O)c2cc3c(s2)CCCC3)nc1C | -204*
COc1ccc(C(=O)Nc2ccc(SC(F)F)cc2)cc1 | -160*
CC(C)c1nnc(NC(=O)COc2ccccc2[N+](=O)[O-])s1 | -154*
O=C1NC(c2ccc(Br)cc2)Nc2sc3c(c21)CCC3 (stereo not drawn) | -96*
Cn1cc(Br)c(C(=O)Nc2sc3c(c2C(N)=O)CCC3)n1 | -95*
COc1cc(/C=C2\C(=N)N3N=CSC3=NC2=O)ccc1OS(=O)(=O)c1ccccc1[N+](=O)[O-] | -75*
Oc1ccc(/C(Cc2ccc3ccccc3n2)=N\Nc2ccccc2)c(O)c1 | -90*
COc1ccccc1C(=O)Nc1sc2c(c1C(N)=O)CCCC2 | -83*
Cc1ccc(CSc2nc3ccccc3cc2C=O)cc1 | 93
COc1cc(Br)cc(/C=N/NC(=O)Cc2ccc(C(F)(F)F)cc2[N+](=O)[O-])c1O | 68
O=c1cc(-c2cccc(Cl)c2)oc2cccc(O)c12 | -124*
C/C(=N\NC(=O)c1ccccc1N)c1ccc(NC(=O)Cc2ccccc2)cc1 | -68*
O=C1CCCCCN1Cc1nnc(SCc2nc3ccccc3s2)n1-c1ccccn1 | -109*
Cc1ccc(N/C=C/C(=O)c2ccccc2)cc1Br | -83*
O=C(Nc1nc2cc3c(cc2s1)OCCO3)c1ccco1 | 66
SMILES | aSyn UTR act
Cc1cccc(NC(=O)c2ccc(C(=O)c3ccccc3)o2)c1 | -156*
O=C(Nc1ccc(Cl)c(C(F)(F)F)c1)C(=O)N1CCCCC1 | -67*
CCOc1ncccc1C(=O)OCc1ccc(C(=O)OC)cc1 | -126*
COc1ccc(-c2nnc(SCCc3ccccc3)n2N)cc1 | -82*
O=C(COc1ccccc1Cl)Nc1ccc2c(c1)OCO2 | -145*
CCOc1ccccc1-n1nnnc1SCc1nc2ccccc2s1 | -233*
COc1ccc(OCC(=O)Nc2ccccc2Cl)cc1 | -111*
CCOC(=O)c1c(C)[nH]c(C(=O)C(C)Sc2ccc(Cl)cc2)c1C (stereo not drawn) | -97*
O=C(CNC(=O)c1ccco1)Nc1ccc(Cl)cc1 | -70*
Cc1[nH]c2ccccc2c1/C=N/Nc1nc2ccccc2[nH]1 | -228*
Cc1ccc(Nc2c(-c3ccco3)nc3ccccn23)cc1 | -83*
Cc1cc(N(C)/N=C/c2ccccc2O)nc(-c2ccccc2O)n1 | -97*
N#CC(C#N)=C(Nc1ccc(F)cc1)SCc1cccc(Br)c1 | 48
Cc1cc(C)n(C(N)=NC(=O)c2ccc([N+](=O)[O-])cc2)n1 | -154*
COc1ccc(/C=C2\OC(=O)c3c(OC)cccc32)cc1OC | -200*
